Test results: PubChem BioAssay AID463173 (ICCB-Longwood Screening Facility, Harvard Medical School, 2010)
In all, about 52,000 compounds went through this assay and about 1,700 (3.3%) were called active. Cut-off read from the data, not from the text of the source: active = survival mostly below about 52% (no sharp cut-off); inactive = mostly above about 56%. The entries come from a sample that favours actives as a whole.

Tested on: Wild type
Experiment: S. aureus survival, RN4220 and DeltatarO strains – OD600, teichoic acid synthesis inhibitors, primary screen (AID 463173)
Conditions: S. aureus RN4220 wild type/DeltatarO growth, OD600, 18 h, hits give low values, screened at 18.75 µg/mL (by protocol)

SMILES | survival
CC(=O)c1c(C)oc2ccc(NS(=O)(=O)c3ccc(C(C)C)cc3)cc12 | 86% (inactive)
COc1ccc(-c2cc3nc(C)c(CCC(=O)N4CCN(c5ccc(F)cc5)CC4)c(C)n3n2)c(OC)c1 | 85% (inactive)
Cc1cccc(CC(=O)NC2CC(=O)N(c3ccccc3)C2)c1 (configuration not stated) | -6% (active)
Cc1cc2ncn(CCCCOc3ccccc3)c2cc1C | 20% (active)
CCc1ccc(NC(=O)COC(=O)CCCC2=NS(=O)(=O)c3ccccc3N2)cc1 | 129% (inactive)
COc1ccc(OCCn2c(NC(=O)c3ccc(OC)cc3)nc3ccccc32)cc1 | -13% (active)
O=C(Nc1ccccc1)Nc1nnc(SCC(=O)N2CCCCC2)s1 | 131% (inactive)
COc1ccc(C(C(=O)NC2CCCC2)N(Cc2ccc(C)cc2)C(=O)c2ccn[nH]2)cc1OC (configuration not stated) | 103% (inactive)
CCn1cc(C(=O)N2CCN(c3cc(C)ccc3C)CC2)c(=O)c2cc(S(=O)(=O)N3CCOCC3)ccc21 | 81% (inactive)
CC(C)(C)C1CCc2c(sc(NC(=O)c3ccncc3)c2C(=O)Nc2ccccc2Cl)C1 (configuration not stated) | 84% (inactive)
CCOc1ccc(NC(=O)NCCN2CCN(c3cc(Cl)ccc3C)CC2)cc1 | 53% (inactive)
O=C(CSc1nc(-c2ccccc2)no1)N1CCN(c2ccc(F)cc2)CC1 | 91% (inactive)
CCn1c2c(c(=O)n3ncc(C(=O)Nc4ccc(F)c(Cl)c4)c13)CN(Cc1ccc(OC)cc1)CC2 | -1% (active)
COc1cccc(CNC(=O)C2CCN(c3ncccn3)CC2)c1 | 102% (inactive)
O=C(c1ccc(F)cc1)n1nc(-c2ccccc2)nc1NCc1ccc(F)cc1 | 19% (inactive)
Cc1cc(Nc2ccc(Br)c(C)c2)n2nc(-c3ccco3)nc2n1 | -6% (active)
Cc1ccc(CNC(=O)CCC(=O)N2CC3CCCN3c3ccccc32)cc1 (configuration not stated) | 82% (inactive)
COc1ccc(-c2cc(C)no2)cc1S(=O)(=O)N1CC(C)Oc2ccccc21 (configuration not stated) | -6% (active)
COc1cccc(NCc2nnc3n2CCCCC3)c1 | 83% (inactive)
O=C(c1ccc2c(Cl)c3c(nc2c1)CCCC3)N1CCN(c2ccc(Cl)cc2)CC1 | 90% (inactive)
COc1ccc(CC(=O)N2CC(=O)Nc3ccc(Br)cc3C2c2ccc(F)cc2)cc1 (configuration not stated) | 64% (inactive)
O=C(Nc1c(C(=O)N2CCOCC2)cnn1-c1ccccc1)c1ccccc1F | 104% (inactive)
CCCCn1c(SCC(=O)NCc2ccc(C)cc2)nc2c(sc3ccccc32)c1=O | 69% (inactive)

SMILES | survival
CCc1ccc(OCc2nc(-c3ccc(-n4cccc4)cc3)no2)cc1 | 104% (inactive)
O=C(COc1ccccc1)OCc1cc(=O)n2nc(-c3cccs3)sc2n1 | 75% (inactive)
CCOc1ccc(-c2cnc(NCc3ccc(C(F)(F)F)cc3)n2C)cc1 | -12% (active)
O=C(NCCCc1nc2ccccc2n1Cc1ccccc1F)c1ccco1 | 92% (inactive)
CC(C)(C)OC(=O)N1CCC(c2c(C(=O)Nc3ccc4c(c3)OCCO4)cnn2-c2ccc(F)cc2)CC1 | 69% (inactive)
CCCOc1ccc(NC(=O)CC2C(=O)N(c3ccc(F)cc3)C(=O)N2CC(C)C)cc1 (configuration not stated) | 75% (inactive)
COc1ccc(C(=O)N2c3ccccc3C(C)(c3ccc(Cl)cc3)CC2(C)C)cc1 (configuration not stated) | 6% (active)
COc1cccc(Cc2nc3ccccc3nc2SCC(=O)Nc2cc(OC)ccc2OC)c1 | 60% (inactive)
O=C(CSc1nnc(-c2ccc(F)cc2)o1)N1CCCc2ccccc21 | 66% (inactive)
COc1ccc(-c2cc(C(=O)Oc3ccccc3)c3cc(C)ccc3n2)cc1 | 11% (inactive)
CCOc1ccc(C(=O)NCCSc2c(C)[nH]c3ccccc23)cc1OCC | 86% (inactive)
Cc1cc(-c2ccc(S(=O)(=O)N3CCN(c4ccc(Cl)cc4)CC3)s2)on1 | 136% (inactive)
CCOC(=O)c1cccc(Nc2c3c(nc4ccccc24)CCC3)c1 | 73% (inactive)
Cc1c(NC(=O)C(C)(C)Oc2ccc(Cl)cc2)cccc1-c1nc2ccccc2o1 | 1% (active)
COc1ccc(CNC(=O)c2cc3c(s2)-c2ccccc2OC3)cc1 | 92% (inactive)
O=C(NC1CCCCC1)c1cc2c(Cl)nc3ccccc3c2s1 | 77% (inactive)
CC(=O)Nc1ccc(S(=O)(=O)Nc2ccc(-c3cn4c(C)csc4n3)cc2)cc1 | 69% (inactive)
CCOC(=O)c1c(-c2ccccc2)oc2ccc(NS(=O)(=O)c3ccc(OC)cc3)cc12 | 66% (inactive)
COc1ccc(CNC(=O)CSc2n[nH]c(-c3ccc(F)cc3)n2)cc1 | 120% (inactive)
CC(C)c1cc(-c2nc(-c3cccc(Cl)c3)no2)n[nH]1 | 131% (inactive)
Cc1c(CCNS(=O)(=O)c2ccccc2)sc2nc(-c3ccc(Cl)cc3)nn12 | 1% (active)
COc1ccc(-c2nn(-c3ccccc3)cc2C(=O)Nc2ccccc2OC)cc1 | 3% (active)
CCC1CCCCN1CCCNC(=O)CN1C(=O)c2cccnc2Oc2ccc(Cl)cc21 (configuration not stated) | 65% (inactive)

SMILES | survival
Fc1ccc(NCc2nc3ccccc3n2CCOc2ccccc2Cl)cc1 | 95% (inactive)
COc1cc(OC)c(NC(=O)c2nn(C)c3c2COc2ccccc2-3)cc1Cl | 111% (inactive)
CCC(=O)n1c2c(c3ccccc31)Nc1ccccc1N2 | 105% (inactive)
CCOc1ccc(NC(=O)CSc2nnc3c(C)cc4ccccc4n23)cc1 | 132% (inactive)
COC(=O)c1ccccc1NC(=O)CSc1cc(-c2ccccc2)nc(C)n1 | 92% (inactive)
COc1ccc(CCNC(=O)c2ccc3c(c2)N(Cc2cccc(C)c2)C(=O)c2ccccc2S3(=O)=O)cc1OC | 101% (inactive)
COc1ccccc1NC(=O)c1c(NC(=O)c2cccs2)sc2c1CCC(C(C)(C)C)C2 (configuration not stated) | 118% (inactive)
Cc1ccccc1C(=O)N(Cc1nc(-c2ccc(Cl)cc2)no1)C(C)C | 86% (inactive)
COc1ccc(NC(=O)[C@H](Cc2ccccc2)N2Cc3ccccc3C2=O)cc1OC | 94% (inactive)
Cc1cccc(Cc2c(C)nc3c(-c4ccccc4)c(C)[nH]n3c2=O)c1 | 4% (active)
CCN(c1ccccc1)S(=O)(=O)c1ccc(NC(=O)c2nc(SC(C)C)ncc2Cl)cc1 | 81% (inactive)
O=C(CSc1nc2c([nH]c3ccccc32)c(=O)n1-c1ccccc1)N1CCCCC1 | 69% (inactive)
CCCOc1cccc(C2c3c(-c4ccccc4O)n[nH]c3C(=O)N2Cc2ccco2)c1 (configuration not stated) | 11% (active)
CCOCCc1nn2c(=O)cc(COC(=O)CNC(=O)c3cccc(C)c3)nc2s1 | 84% (inactive)
CN(C)c1ccc(CNC(=O)CCC(=O)N2Cc3ccccc3Oc3ncccc32)cc1 | 77% (inactive)
COc1ccccc1NC(=O)Cn1nnc(C(=O)Nc2ccccc2Br)c1N | 85% (inactive)
C=Cc1ccc(Cn2c(=O)cc(C)c3c(C)nn(-c4ccccc4)c32)cc1 | -1% (active)
CCOc1ccc(NC(=O)CSc2ncc3c(n2)-c2ccccc2N(C)S3(=O)=O)cc1 | 78% (inactive)
N#Cc1ccc(CSc2nnc(-c3ccc(Br)cc3)o2)cc1 | 74% (inactive)
Cc1ccc2c(c1)cc1c(=O)n(Cc3ccc(Cl)cc3)nc(C)n12 | 97% (inactive)
CCn1c(=O)c2cc(C(=O)N3CCN(c4cccc(OC)c4)CC3)sc2c2ccccc21 | 69% (inactive)
